The list is not random: actives were taken first. Their share in the collection is about 1.3%.
PREPL inhibitor = human PREPL enzyme inhibition; recombinant PREPL, fluorescence polarization activity-based probe; inhibition, % at 5.96 µM; 320,000 tested, 0.68% active; AID 2751; in the data active means inhibition above about 43%;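 further: 0% = enzyme with DMSO and 100% = wells lacking enzyme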
FID counter = displaces DNA intercalator in HCV helicase counter-screen | DNA fluorescent intercalator displacement, fluorescence | inhibition, % at 7.9 µM | 290,000 tested, 0.17% active; in the data active means inhibition above about 37%;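 further: 0% = vehicle and 100% = reference compound; higher means more ethidium bromide displaced from hairpin DNA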
beta cell repl = induces beta-cell replication in MIN6 cells. proliferation, % at 10 µM. 330,000 tested, 0.29% active. MIN6 cells proliferation, ATPlite luminescence, 48 h; cells starved in 0.2% serum; 100% = growth in 10% serum;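 active means compounds whose signal lies at least 3.5 SD above the mean of all wells on their plate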;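 further: 0% = DMSO-treated cells in low-serum medium and 100% = 10% serum control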
UBC13 inh = human UBC13 polyubiquitination inhibition. UBC13 polyubiquitin chain formation, TR-FRET. inhibition, % at 20 µM. 330,000 tested, 0.47% active. AID 485273; in the data active means inhibition above about 45%, passing the limit was not always enough
Target sequence (P61088 whole entry, looked up): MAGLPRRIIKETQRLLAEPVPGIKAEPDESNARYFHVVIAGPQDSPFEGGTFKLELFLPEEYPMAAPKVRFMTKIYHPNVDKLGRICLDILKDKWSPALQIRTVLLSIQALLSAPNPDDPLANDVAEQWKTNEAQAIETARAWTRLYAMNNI
RAD54 inh = inhibitors of human RAD54 branch migration | inhibition, % at 10.4 µM | AID 602329 | Q92698 | 360,000 tested, 0.14% active | RAD54 Holliday junction branch migration, FAM/BHQ fluorescence;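 active means mean normalized replicate activity at least 40 and at least half of replicates scoring 40 or more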;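 further: 0% = median of neutral control wells and 100% = median of positive control wells; inhibitors cause a drop in the FAM fluorescence signal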
RAD52 anneal inh = inhibitors of human RAD52 DNA annealing; P43351; recombinant RAD52 DNA annealing, FRET fluorescence; inhibition, % at 18.7 µM; 360,000 tested, 0.46% active;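 active means every replicate showing at least 50% inhibition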
Target sequence (P43351 whole entry, looked up): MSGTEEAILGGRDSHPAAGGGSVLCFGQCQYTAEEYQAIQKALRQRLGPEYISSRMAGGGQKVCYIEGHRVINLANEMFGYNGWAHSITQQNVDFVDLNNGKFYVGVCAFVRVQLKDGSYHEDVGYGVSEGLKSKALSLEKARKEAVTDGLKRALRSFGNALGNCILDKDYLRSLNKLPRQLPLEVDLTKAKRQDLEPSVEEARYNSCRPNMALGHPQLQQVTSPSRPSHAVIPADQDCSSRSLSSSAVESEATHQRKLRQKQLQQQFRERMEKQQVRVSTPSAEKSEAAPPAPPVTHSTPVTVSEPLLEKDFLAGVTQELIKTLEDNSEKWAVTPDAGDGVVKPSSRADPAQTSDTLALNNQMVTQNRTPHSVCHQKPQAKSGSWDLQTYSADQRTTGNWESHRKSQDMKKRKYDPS
Numbers without * were called inactive; · = not tested or not shown; ! = not confirmed by another sample.

SMILES	PREPL inhibitor	FID counter	beta cell repl	UBC13 inh	RAD54 inh	RAD52 anneal inh
C#CCOCCOCCOCCNc1nc(N2CCN(C(=O)[C@H](CCC(=O)O)n3cc(C(N)CC(C)C)nn3)CC2)nc(N2CCN(C(=O)[C@H](Cc3cc4ccccc4[nH]3)n3cc(C(N)CC(C)C)nn3)CC2)n1 (stereo not given in full)	32	19	7	2	-3	·
CCCCCOc1ccc(/C(C)=N/NC2=NCCN2)cc1	6	16	-5	35	13	34
C#CCOCCOCCOCCNc1nc(N2CCN(C(=O)C(Cc3cc4ccccc4[nH]3)n3cc(C(N)Cc4ccc(O)cc4)nn3)CC2)nc(N2CCN(C(=O)C(Cc3cc4ccccc4[nH]3)n3cc(C(N)Cc4ccc(O)cc4)nn3)CC2)n1 (stereo not given)	·	52*	·	·	·	·
C#CCOCCOCCOCCNc1nc(N2CCN(C(=O)CCCCCCCCCCNC(=O)[C@H](CO)n3cc(CCCSC)nn3)CC2)nc(N2CCN(C(=O)CCCCCCCCCCNC(=O)[C@H](CCCCN)n3cc(C[C@@H](C)CC)nn3)CC2)n1	29	·	-8	118*	·	·
Cc1c(CCC(=O)NCCCn2ccnc2)c(=O)oc2c(C)c3occ(C(C)(C)C)c3cc12	-1	38*	-8	9	-9	10
CN(C)CC(=O)Nc1ccc2c(c1)[C@H]1C[C@H](CC(=O)NCc3ccc(-c4ccccc4)cc3)O[C@H](CO)[C@H]1O2	·	·	·	·	-1	62*
COc1ccccc1C#Cc1ccc([C@@H]2[C@@H](CO)N3CCCCN(C(=O)C4CCCC4)C[C@H]23)cc1	·	·	·	·	-8	62*
CCCCCc1cc(=O)oc2c(C(CCN3CCCC(C)C3)c3ccc(N(C)C)cc3)c(OC)cc(OC)c12 (stereo not given)	17	·	-8	9	-10	·
C[C@@H]1CN([C@@H](C)CO)C(=O)c2cccc(NC(=O)Nc3cccc4ccccc34)c2O[C@H]1CN(C)C(=O)Nc1ccc(F)cc1	·	·	·	·	-3	7
CC1CCCC(NCC(O)COC(c2ccc(F)cc2)c2ccc(F)cc2)C1C (stereo not given)	-39	46*	-7	15	11	44
CC(=O)[C@]12O[C@]3(COC[C@H](c4ccccc4)N3C1=O)[C@@H]1C(=O)N(C)C(=O)[C@@H]12	·	·	·	·	2	-7
CN(C)C(=O)C[C@@H]1C=C[C@@H](NC(=O)C2CC2)[C@H](CO)O1	·	·	·	·	-8	-2
COc1ccc(-n2cc(CNC3CCN(C)CC3)c(-c3cccc(F)c3)n2)cc1	10	42*	-6	14	·	48
C[C@@H]1CN([C@@H](C)CO)S(=O)(=O)c2ccc(C#CC3CC3)cc2O[C@H]1CN(C)C(=O)CC1CC1	·	·	·	·	7	0
COc1ccccc1C(=O)Nc1c2c(nn1-c1ccc(Cl)cc1)CS(=O)(=O)C2	-3	-10	4	20	-1	-10
Oc1ccc(CN2CCc3ccccc3C2)c2cccnc12	45*	-8	-6	5	4	·
O=c1[nH]n2c(=O)c3c([nH]c2c1N=Nc1cccc(Cl)c1)CCC3	27	-28	·	·	1	·
C#CCOCCOCCOCCNc1nc(N2CCOCC2)nc(N2CCN(C(=O)[C@H](CCCCN)n3cc([C@@H](N)C(C)CC)nn3)CC2)n1 (stereo not given in full)	5	38*	-2	23	-2	4
COc1ccc(N=CC2=C(Nc3ccc(OC)cc3)c3c(C)nn(-c4ccccn4)c3CC2)cc1	72*	-24	-6	-44	·	·
Cc1c(N=c2c(=O)c3ccccc3c2=O)c(=O)n(-c2ccccc2)n1C	43*	·	-3	-77	·	·
CCOc1ccc(N(C(=O)c2snc(C(N)=O)c2N)C(C)C(=O)NC2CCCCC2)cc1 (stereo not given)	-11	-39	0	44	-7	-11
Cc1cccc(S(=O)(=O)N2CCCCN3[C@@H](CO)[C@H](c4ccc(-c5ccccc5)cc4)[C@@H]3C2)c1	·	·	·	·	2	68*
CC(=O)N(CCCN(C)C)Cc1ccccn1	6	1	3	4	·	-10
COc1cc2[nH]c(=S)nc(NC3CCCCCC3)c2cc1OC	19	-16	-6	36	·	58*
COc1cc(C(=O)OCC(=O)NCC2CCCCC2)ccc1OCC(C)C	12	·	-1	-3	·	-6
SMILES	PREPL inhibitor	FID counter	beta cell repl	UBC13 inh	RAD54 inh	RAD52 anneal inh
Cc1noc(C)c1S(=O)(=O)Nc1ccc2c(c1)C(=O)N([C@H](C)CO)C[C@H](C)[C@@H](CN(C)S(=O)(=O)c1ccc(F)cc1)OCCCC[C@H](C)O2	·	·	·	·	-7	82*
CO[C@H]1CN(C)C(=O)c2ccc(NC(=O)C3CC3)cc2OC[C@H](C)N(C(=O)Cc2ccccn2)C[C@H]1C	·	·	·	·	-3	1
O=[N+]([O-])c1ccc(N2CCNCC2)cc1Sc1nc2ccccc2[nH]1	4	40*	0	3	·	·
CN(C)CCNC(=O)C(=O)Nc1cc2c3c(c1)CCC(=O)N3CCC2	13	-9	-1	2	8	3
CO[C@H]1CN(C)C(=O)c2ccc(NC(=O)c3ccc(Oc4ccccc4)cc3)cc2OC[C@H](C)NC[C@@H]1C	·	·	·	·	7	51*
O=C(C[C@@H]1CC[C@H]2[C@@H](COC[C@@H](O)CN2S(=O)(=O)c2ccc(F)cc2)O1)NCC1CCCCC1	·	·	·	·	3	70*
CN(c1ncnc(N)c1[N+](=O)[O-])C1CCS(=O)(=O)C1 (stereo not given)	-2	3	0	12	4	-8
Nc1ccc(S(=O)(=O)NNC(=O)C(=O)NNc2ccccn2)cc1	2	0	-3	93*	-7	-21
Cc1ccc(NC(=O)N2CCOCC2)cc1NC(=O)N1CCOCC1	·	·	·	·	·	-7
CCN(CC)CCNc1nc2cc(OC)c(OC)cc2c2nc(-c3ccccc3)nn12	-33	28	-6	45	106*	·
CCCC(NCC(O)COc1ccc(-c2ccccc2)cc1)c1ccccc1 (stereo not given)	1	41*	-6	28	·	-7
O=C(Nc1cccc(Cl)c1)N1[C@@H]2CNC[C@H]1C2c1ccc(-c2ccccc2)cc1 (stereo not given in full)	·	·	·	·	·	53*
COc1ccc(-c2[nH]c3ccccc3c2SCCN)cc1	55*	18	-4	1	-6	-41
Cc1noc(C)c1S(=O)(=O)N(C)C[C@H]1Oc2ccc(NC(=O)CCC(F)(F)F)cc2CC(=O)N([C@H](C)CO)C[C@@H]1C	·	·	·	·	-5	5
CC(=O)OCC1O[C@@H](O[C@@H]2C[C@H]3C(C)(C)[C@H](OC(C)=O)CC[C@]3(C)[C@H]3CC[C@]45C[C@]4(CC[C@H]5[C@@H](C)C[C@@H](O)[C@H](O)C(C)(C)O)[C@@]32C)[C@H](O)[C@@H](O)[C@@H]1O (stereo not given in full)	11	-53	-9	93*	·	·
CCOc1cc(/C=C2/C(=O)N(c3ccccc3)N=C2C)ccc1OC(=O)c1ccco1	46*	2	-2	-69	5	·
CO[C@@H]1CN(C)C(=O)c2ccc(NC(=O)C3CC3)cc2OC[C@H](C)N(C(=O)c2ccccc2)C[C@H]1C	·	·	·	·	6	-8
Cc1cc[n+](CCC(=O)O)c2ccccc12	6	2	-4	-8	2	·
CC(C)C#Cc1ccc([C@H]2[C@@H](CO)N3C(=O)CN(C(=O)NC4CCCCC4)C[C@@H]23)cc1	·	·	·	·	·	58*
COCC(=O)Nc1ccc2c(c1)OC[C@@H](C)N(C(=O)c1ccncc1)C[C@H](C)[C@H](OC)CN(C)C2=O	·	·	·	·	2	-13
Cc1ccc(-c2ccc(C3[C@@H]4CN(Cc5cccnc5)C[C@H]3N4)cc2)cc1 (stereo not given in full)	·	·	·	·	·	53*!
O=C1CN(Cc2ccc(F)cc2)C[C@@H]2[C@@H](c3ccc(-c4ccccc4F)cc3)[C@H](CO)N12	·	·	·	·	·	-9
COc1ccc(C[C@@H]2CCn3cc(nn3)COC[C@H](Cc3ccccc3)NC2=O)cc1	·	·	·	·	·	-11

Screening results (PubChem BioAssay)
